# Experimental data from ChEMBL document CHEMBL1157539, “Thousands of chemical starting points for antimalarial lead identification” (Nature, 2010).
# “And” between values parts separate entries of the source, which are not always exact repeats. Equal entries are not always repeated.
# System: HepG2
# Assay: GSK_TCMDC: Percent inhibition of human HepG2 cell line. Test compounds present at 10uM.
# Format: functional
row,SMILES,Inhibition
1,Cc1[nH]c2ccccc2c1C1=CCN(CCN2CCCc3c(Br)cccc3C2=O)CC1,10%
2,Cl.Fc1ccc2[nH]cc(CCN3CCC(CNCc4ccccc4)CC3)c2c1,67%
3,CN(c1cc(NC(=O)c2cccs2)ccn1)C1CCN(Cc2cccc(C#N)c2)CC1.O=C(O)C(F)(F)F,59%
4,CCCCC/C=C/C(=O)NC1CCC(CN2CCC(c3c[nH]c4ccccc34)CC2)CC1 (stereo not given),19%
5,CN(C)CCC(=O)c1ccccc1.Cl,11%
6,CC(=O)C1(c2ccccc2)CCN(CCC2(c3ccc(Cl)c(Cl)c3)CN(C(=O)C3CCCC3)CCO2)CC1 (stereo not given),11%
7,CN(CC(=O)N1CCN(S(=O)(=O)c2cccc(Cl)c2)CC1CN1CCCC1)c1ccc(Cl)c(Cl)c1 (stereo not given),32%
8,COc1ccc(O)c(CN2CCN(c3cc(C)ccc3C)CC2)c1,7%
9,COc1ccc(C(=O)C2CC2CN2CC=C(c3c[nH]c4ccccc34)CC2)cc1 (stereo not given),12%
10,COc1ccc(C=CC(=O)NC2CCC(CN3CCC(c4c[nH]c5ccccc45)CC3)CC2)cc1OC (stereo not given),14% and 15%
11,CC(=O)C1(c2ccccc2)CCN(CCC2(c3ccc(Cl)c(Cl)c3)CN(C(=O)C3CCCCC3)CCO2)CC1 (stereo not given),3%
12,O=c1n[n+](C2CCCCC2)[n-]o1,0%
13,O=C(NCCC1CCN(CCc2c[nH]c3ccccc23)CC1)Nc1ccc(Cl)c(Cl)c1,18%
14,O=C(/C=C/c1cccs1)NC1CCC(CN2CCC(c3c[nH]c4ccccc34)CC2)CC1 (stereo not given),33%
15,Cc1c(C)c2c(c(C)c1O)CC[C@](C)(C(=O)NC1CCC(CN3CCC(c4c[nH]c5ccccc45)CC3)CC1)O2 (stereo not given in full),24% and 27%
